Inconclusive results are not listed. Activity calls are given as the source filed them. Unless noted, the call rests on the fitted dose curve; in most records, active means well fitted curve in the direction sought with a large enough effect; inconclusive means small, poorly fitted or top-dose-only effect, or another doubt; inactive means no such curve, though single readings can be large; an effect the other way counts as inactive or inconclusive.
Legend:
[1] = qHTS of pediatric cancer cell lines to identify multiple opportunities for drug repurposing: Primary screen for TC32 cells (AID 1347089); further: nearly all actives have a fitted effect of over 60% in size; further: potency means the concentration at half of the fitted maximal effect
In short: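 In the primary qHTS, MIPE compounds were tested at 11 concentrations (0.78 nM to 46 µM) and NPC compounds at 8 (0.59 nM to 46 µM) on TC32 cells for 48 h. CellTiter-Glo luminescence gave viability.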

[2] = qHTS of pediatric cancer cell lines to identify multiple opportunities for drug repurposing: Primary screen for DAOY cells (AID 1347090); further: nearly all actives have a fitted effect of over 55% in size; further: potency means the concentration at half of the fitted maximal effect
In short: (§1)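 Eight- or eleven-point concentration series, 48 h treatment at 37 degrees C in growth media; readout CellTiter-Glo luminescence. Potency and efficacy were taken from the concentration-response curves.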

[3] = qHTS of pediatric cancer cell lines to identify multiple opportunities for drug repurposing: Primary screen for SJ-GBM2 cells (AID 1347091); further: potency means the concentration at half of the fitted maximal effect
In short: as §1

[4] = qHTS of pediatric cancer cell lines to identify multiple opportunities for drug repurposing: Primary screen for A673 cells (AID 1347092); further: nearly all actives have a fitted effect of over 45% in size; further: potency means the concentration at half of the fitted maximal effect
In short: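 48 h compound exposure, A673, 500-1,000 cells/well, 37 degrees C/5% CO2. MIPE: 11-point, 0.78 nM-46 µM; NPC: 8-point, 0.59 nM-46 µM (final). Readout CellTiter-Glo luminescence after 15 min RT.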

[5] = qHTS of pediatric cancer cell lines to identify multiple opportunities for drug repurposing: Primary screen for SK-N-MC cells (AID 1347093); further: potency means the concentration at half of the fitted maximal effect
In short: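 Metabolically active cells were quantified by ATP-dependent luminescence (CellTiter-Glo, 15 min at room temperature) following 48 h treatment. Cells had been plated at 500-1,000 per well and settled for 5 h beforehand.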

[6] = qHTS of pediatric cancer cell lines to identify multiple opportunities for drug repurposing: Primary screen for BT-37 cells (AID 1347094); further: potency means the concentration at half of the fitted maximal effect
In short: (§2)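 ATP-based luminescence (CellTiter-Glo) quantifies viability after a 48-hour exposure. Compounds are dosed across 8 or 11 final concentrations; DMSO and 2.3 µM bortezomib serve as controls.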

[7] = qHTS of pediatric cancer cell lines to identify multiple opportunities for drug repurposing: Primary screen for NB-EBc1 cells (AID 1347095); further: potency means the concentration at half of the fitted maximal effect
In short: as §2

[8] = target: T1, Tyrosine-protein phosphatase non-receptor type substrate 1 (Homo sapiens) + Leukocyte surface antigen CD47 (Homo sapiens) (UniProt P78324+Q08722); experiment: CD47-SIRPalpha protein protein interaction - HTRF assay qHTS validation (AID 1347058; active means well fitted curve in the direction sought with a large enough effect in the signal ratio, not every such curve was filed as active; the % refers to the signal ratio; further: series mostly up to about 38 µM)
T1 sequence (P78324 whole entry, looked up, the tested form may be a part): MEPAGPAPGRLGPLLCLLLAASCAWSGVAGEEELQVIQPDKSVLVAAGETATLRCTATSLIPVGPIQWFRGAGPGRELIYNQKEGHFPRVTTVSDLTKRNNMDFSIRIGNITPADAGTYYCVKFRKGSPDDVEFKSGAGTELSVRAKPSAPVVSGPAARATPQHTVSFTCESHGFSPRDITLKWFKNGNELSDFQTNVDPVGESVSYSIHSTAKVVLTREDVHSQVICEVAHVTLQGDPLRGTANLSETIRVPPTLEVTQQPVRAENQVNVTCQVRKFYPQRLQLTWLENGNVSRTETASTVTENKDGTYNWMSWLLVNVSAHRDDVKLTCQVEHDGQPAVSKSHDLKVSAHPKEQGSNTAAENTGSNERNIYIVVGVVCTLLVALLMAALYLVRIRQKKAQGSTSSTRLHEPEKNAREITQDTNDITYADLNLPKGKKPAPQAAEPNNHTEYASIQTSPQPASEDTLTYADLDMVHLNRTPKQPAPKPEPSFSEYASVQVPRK
T1 sequence (Q08722 whole entry, looked up, the tested form may be a part): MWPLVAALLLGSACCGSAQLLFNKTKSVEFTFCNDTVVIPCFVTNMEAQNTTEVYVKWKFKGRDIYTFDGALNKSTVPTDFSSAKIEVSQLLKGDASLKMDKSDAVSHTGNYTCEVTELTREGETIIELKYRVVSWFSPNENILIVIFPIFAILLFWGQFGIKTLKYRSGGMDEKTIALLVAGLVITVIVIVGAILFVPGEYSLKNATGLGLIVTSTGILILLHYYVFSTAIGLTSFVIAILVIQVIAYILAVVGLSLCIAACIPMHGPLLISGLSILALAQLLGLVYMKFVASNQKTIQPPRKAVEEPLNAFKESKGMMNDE
In short: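 TR-FRET read (Ch1/Ch2 ratio) of soluble extracellular CD47 and Avi-biotinylated SIRPalpha domains in PBS pH 7.4 with 0.05% IGEPAL; 7-point compound titration. Sequential 30 min room-temperature steps; non-biotinylated SIRPalpha as control inhibitor.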

[9] = target: T1, Tyrosine-protein phosphatase non-receptor type substrate 1 (Homo sapiens) + Leukocyte surface antigen CD47 (Homo sapiens); experiment: CD47-SIRPalpha protein protein interaction - Alpha assay qHTS validation (AID 1347059);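 further: bead proximity luminescence from CD47 binding SIRPalpha after compound preincubation with SIRPalpha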
In short: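 Soluble extracellular domains: Avi-tag biotinylated SIRPalpha (25 nM) preincubated 30 min RT with compound, then 6His-CD47 (12.5 nM) 30 min; Ni-NTA acceptor and streptavidin donor beads (10 ug/mL) 30 min, AlphaScreen read. PBS pH 7.4, 0.05% IGEPAL.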

[10] = target: Parathyroid hormone/parathyroid hormone-related peptide receptor (Homo sapiens) (UniProt Q03431); experiment: qHTS for PTHR1 Agonists: Optimization Screen against the NCGC LOPAC library (AID 1347079);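 further: GloSensor cAMP luminescence in HEK-293 GP2 cells expressing human PTHR1 with IBMX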
Chain of Parathyroid hormone/parathyroid hormone-related peptide receptor (Homo sapiens) (Q03431 whole entry, looked up): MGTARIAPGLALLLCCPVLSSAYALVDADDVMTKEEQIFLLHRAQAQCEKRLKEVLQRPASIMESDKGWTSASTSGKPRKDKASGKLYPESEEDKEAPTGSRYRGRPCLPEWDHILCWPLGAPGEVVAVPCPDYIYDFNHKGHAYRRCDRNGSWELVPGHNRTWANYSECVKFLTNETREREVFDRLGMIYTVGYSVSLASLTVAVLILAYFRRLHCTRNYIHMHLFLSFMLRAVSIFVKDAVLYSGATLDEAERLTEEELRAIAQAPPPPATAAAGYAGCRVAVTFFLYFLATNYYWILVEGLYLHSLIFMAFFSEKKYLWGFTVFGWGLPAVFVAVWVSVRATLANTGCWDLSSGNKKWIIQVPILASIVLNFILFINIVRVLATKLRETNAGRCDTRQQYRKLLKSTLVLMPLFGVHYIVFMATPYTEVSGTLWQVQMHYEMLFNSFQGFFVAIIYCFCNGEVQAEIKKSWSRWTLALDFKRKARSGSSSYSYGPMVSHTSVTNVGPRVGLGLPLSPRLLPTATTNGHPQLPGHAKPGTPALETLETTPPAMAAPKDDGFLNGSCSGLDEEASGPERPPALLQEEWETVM
In short: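 Compounds were tested across a qHTS titration. PTHR1-expressing GP2 cells report cAMP rises via GloSensor luminescence after 1 hr compound exposure at 37C with IBMX present.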

Measured: Potency

CN(C)Cc1c(C(=O)NCCOc2ccc(C(=O)NO)cc2)oc2ccccc12
active: [1] 5.87 µM | [2] 3.72 µM | [3] 1050 nM | [4] 935 nM | [5] 743 nM | [6] 1.93 µM | [7] 662 nM

CCN(CC)CCCCNc1ncc2cc(-c3cc(OC)cc(OC)c3)c(NC(=O)NC(C)(C)C)nc2n1
inactive: [1] | [2]
active: [3] 14800 nM | [4] 18700 nM | [5] 23500 nM | [6] 19.3 µM

CNC(=O)c1ccc(N2C(=S)N(c3cnc(C#N)c(C(F)(F)F)c3)C(=O)C23CCC3)cc1F
inactive: [1]
active: [2] 0.935 µM | [3] 7430 nM | [4] 1480 nM | [5] 1050 nM | [6] 19.3 µM | [7] 7430 nM

CC(C)C[C@H](NC(=O)CNC(=O)c1cc(Cl)ccc1Cl)B(O)O
active: [1] 2.94 µM | [2] 0.235 µM | [3] 187 nM | [4] 1480 nM | [5] 148 nM | [6] 0.485 µM | [7] 526 nM

Cc1ccc(-c2ncn(-c3ccc(Nc4nccc(-c5cccc(N6CCOCC6)c5)n4)cc3)n2)cn1
active: [1] 0.33 µM | [2] 0.187 µM | [3] 105 nM | [4] 93.5 nM | [5] 66.2 nM | [6] 0.122 µM | [7] 209 nM

CCCCc1nc2cc(C=CC(=O)NO)ccc2n1CCN(CC)CC
active: [1] 5.87 µM | [2] 3.72 µM | [3] 469 nM | [4] 118 nM | [5] 29.6 nM | [6] 0.0485 µM | [7] 590 nM

CC[C@H]1CN2CCc3cc(OC)c(OC)cc3[C@H]2C[C@@H]1C[C@@H]1NCCc2cc(OC)c(OC)cc21
active: [1] 1.17 µM | [2] 0.935 µM | [3] 209 nM | [4] 118 nM | [5] 296 nM | [6] 0.544 µM | [7] 935 nM

CC[C@@H]1C(=O)N(C)c2cnc(Nc3ccc(C(=O)NC4CCC(N5CCN(CC6CC6)CC5)CC4)cc3OC)nc2N1C(C)C (stereo not given in full)
active: [1] 0.37 µM | [2] 0.0743 µM | [3] 74.3 nM | [4] 93.5 nM | [5] 148 nM | [6] 2.43 µM | [7] 332 nM

c1nc2nc(Nc3ccc(N4CCOCC4)cc3)nc(NC3CCCCC3)c2[nH]1
active: [1] 4.66 µM | [2] 18.7 µM | [3] 1480 nM | [4] 4690 nM | [5] 935 nM | [6] 21.7 µM | [7] 3720 nM

Cc1cnc(Nc2ccc(F)cc2Cl)nc1-c1c[nH]c(C(=O)N[C@H](CO)c2cccc(Cl)c2)c1
inactive: [1]
active: [2] 7.43 µM | [3] 264 nM | [4] 37.2 nM | [5] 2350 nM | [6] 0.485 µM | [7] 833 nM

CCS(=O)(=O)c1cccc(-c2cc(C(=O)NC3CCN(C)CC3)c(C)c3[nH]c4ncc(C)cc4c23)c1
active: [1] 0.415 µM | [2] 14.8 µM | [3] 526 nM | [4] 743 nM | [5] 187 nM | [6] 3.06 µM | [7] 16600 nM

Nc1ncnc2c1c(-c1cnc3[nH]ccc3c1)nn2C1CCCC1
active: [1] 5.87 µM | [2] 3.72 µM | [3] 132 nM | [4] 1870 nM | [5] 66.2 nM | [6] 1.72 µM | [7] 469 nM

CCCn1c(=O)c2[nH]c(-c3cnn(Cc4cccc(C(F)(F)F)c4)c3)nc2n(CC)c1=O
inactive: [1] | [2]

Cc1cn(-c2cc(NC(=O)c3ccc(C)c(Nc4nccc(-c5cccnc5)n4)c3)cc(C(F)(F)F)c2)cn1
active: [3] 18700 nM | [7] 23500 nM
inactive: [1] | [2] | [4] | [5] | [6]

Cn1c2cc(S(C)=O)sc2c2cnn(Cc3cccc(N)c3)c(=O)c21 (stereo not given)
not listed: [8] | [9] | [10]
inactive: all other assays above

C=CC(=O)Nc1cc2c(Nc3ccc(F)c(Cl)c3)ncnc2cc1OCCCN1CCOCC1
active: [2] 18.7 µM | [3] 16800 nM | [4] 4690 nM | [5] 2350 nM | [6] 6.85 µM | [7] 18700 nM
inactive: [1]

Nc1cc(C(F)(F)F)c(-c2cc(N3CCOCC3)nc(N3CCOCC3)n2)cn1
active: [1] 2.62 µM | [2] 0.372 µM | [3] 296 nM | [4] 235 nM | [5] 29.6 nM | [6] 1.53 µM | [7] 166 nM

COc1cc2c(Oc3ccc(NC(=O)C4(C(=O)Nc5ccc(F)cc5)CC4)cc3F)ccnc2cc1OCCCN1CCOCC1
active: [1] 5.87 µM | [2] 18.7 µM | [3] 11.8 nM | [4] 2350 nM | [5] 743 nM | [6] 27.3 µM | [7] 4180 nM

O=c1c2ccccc2nc2n1CCc1c-2[nH]c2ccccc12
not listed: [6]
inactive: all other assays above

O=C(NC1CCNCC1)c1[nH]ncc1NC(=O)c1c(Cl)cccc1Cl
active: [1] 2.34 µM | [2] 1.18 µM | [3] 833 nM | [4] 59 nM | [5] 526 nM | [6] 1.37 µM | [7] 1870 nM

COc1cc2c(Oc3ccc(-c4cnc(Nc5ccc(F)cc5)n(C)c4=O)cc3F)ccnc2cc1OCCCN1CCOCC1
active: [1] 11.7 µM | [2] 18.7 µM | [3] 526 nM | [4] 5900 nM | [5] 833 nM | [6] 24.3 µM | [7] 3320 nM

O=c1[nH]nc(Sc2ncc([N+](=O)[O-])s2)n1-c1ccc2c(c1)OCCO2
inactive: [1]
active: [2] 9.35 µM | [3] 9350 nM | [4] 3720 nM | [5] 9350 nM | [6] 21.7 µM | [7] 2640 nM

CC1=C(CO)C(=O)O[C@@H]([C@@H](C)[C@H]2CC[C@H]3[C@@H]4C[C@H]5O[C@]56[C@@H](O)C=CC(=O)[C@]6(C)[C@@H]4CC[C@]23C)C1
active: [1] 2.34 µM | [2] 0.743 µM | [3] 372 nM | [4] 372 nM | [5] 132 nM | [6] 2.17 µM | [7] 469 nM

O=C(NCCCNc1nc(Nc2cccc(NC(=O)N3CCCC3)c2)ncc1I)c1cccs1
active: [1] 2.62 µM | [2] 14.8 µM | [3] 2960 nM | [4] 7430 nM | [5] 1320 nM | [6] 24.3 µM | [7] 23500 nM

Cc1nc2cnc3ccc(C#Cc4cccnc4)cc3c2n1-c1ccc(C(C)(C)C#N)cc1
active: [1] 0.33 µM | [2] 0.118 µM | [3] 332 nM | [4] 9.3 nM | [5] 46.9 nM | [6] 0.217 µM | [7] 833 nM

CC[C@@]1(O)C(=O)OCc2c1cc1n(c2=O)Cc2cc3cc(O)ccc3nc2-1
active: [1] 0.0415 µM | [2] 0.118 µM | [3] 23.5 nM | [4] 29.6 nM | [5] 13.2 nM | [6] 0.0217 µM | [7] 11.8 nM

CCn1nnc2c(N3CCOCC3)nc(-c3ccc(NC(=O)Nc4ccc(C(=O)N5CCN(C)CC5)cc4)cc3)nc21
active: [1] 0.0294 µM | [2] 0.235 µM | [3] 46.9 nM | [4] 93.5 nM | [5] 5.9 nM | [6] 0.0172 µM | [7] 743 nM

Cc1cc(Nc2cc(NC(=O)c3c(Cl)cccc3Cl)ccn2)nc(N)n1
active: [1] 0.93 µM | [2] 1.48 µM | [3] 590 nM | [4] 1180 nM | [5] 132 nM | [6] 0.544 µM | [7] 332 nM

O=C(c1cncc(Br)c1)N1CCC(N2CCCC2)CC1
inactive: [1] | [2] | [3] | [4] | [5] | [6]

C[C@@H]1COC(Nc2ccc3ncnc(Nc4ccc(OCc5nccs5)c(Cl)c4)c3c2)=N1
inactive: [1]
active: [2] 0.935 µM | [3] 23500 nM | [4] 935 nM | [5] 2350 nM | [6] 24.3 µM | [7] 2640 nM

Cc1c(CN2CCN(S(C)(=O)=O)CC2)sc2c(N3CCOCC3)nc(-c3cnc(N)nc3)nc12
active: [1] 0.294 µM | [2] 0.118 µM | [3] 46.9 nM | [4] 187 nM | [5] 4.7 nM | [6] 0.193 µM | [7] 33.2 nM

Cc1nc(N)ncc1-c1nc(N2CCOCC2)c2sc(C(C)(C)O)cc2n1
active: [1] 2.34 µM | [2] 0.935 µM | [3] 1050 nM | [4] 1180 nM | [5] 46.9 nM | [6] 6.11 µM | [7] 590 nM

COc1c(N2C[C@@H]3CCCN[C@H]3C2)c(F)cc2c(=O)c(C(=O)O)cn(C3CC3)c12
not listed: [8] | [9] | [10]
inactive: all other assays above

O=C(O)c1ccc2c(c1)nc(Nc1cccc(Cl)c1)c1ccncc12
inactive: [1]
active: [2] 4.69 µM | [3] 7430 nM | [4] 4690 nM | [5] 935 nM | [6] 7.69 µM | [7] 2350 nM

CN1CCN(c2ccc3nc(-c4c(N)c5c(F)cccc5[nH]c4=O)[nH]c3c2)CC1
inactive: [2]
active: [1] 14.7 µM | [3] 20900 nM | [4] 14800 nM | [5] 14800 nM | [6] 15.3 µM | [7] 3720 nM

Reference: PubChem BioAssay (NCATS)
